Source: PubChem BioAssay (National Center for Advancing Translational Sciences (NCATS))
FBPA coupling cs – qHTS Assay for Inhibitors of Fructose-1,6-bisphosphate Aldolase from Giardia Lamblia: Coupling assay counterscreen | coupling enzyme system counterscreen, AmpLite Red fluorescence | activity change, negative = inhibition, % at 58.2 µM, hits read low | 290,000 tested, 0.67% active; in the data active means activity change below about -30%
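Counterscreen lacking aldolase: glyceraldehyde-3-phosphate coupling-enzyme reagent preincubated 10 min at RT with compound (at 57.5 uM final), then substrate/coupling system with AmpLite Red added; fluorescence read at 525/598 nm after 20 min RT.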
USP1 inh – Inhibitors of USP1/UAF1: Primary Screen; recombinant USP1/UAF1, Ub-Rhodamine cleavage fluorescence; Potency, µM (top dose mostly 57.1 µM), for the others: top-dose activity change, negative = inhibition, usual class: inhibitors; 390,000 tested, 0.23% active; further: potency means the concentration at half of the fitted maximal effect; nearly all actives have a fitted effect of over 60% in size
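USP1/UAF1 complex (1 nM) preincubated 15 min at room temperature with compound, then Ub-Rho substrate (150 nM final) added. Kinetic fluorescence at 480/540 nm over 6 reads at 60 s intervals; 50 mM HEPES pH 7.8, 0.5 mM EDTA, 0.1 mg/ml BSA, 1 mM TCEP, 0.01% Tween-20.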
VDR inhibitor – Inhibitors of the vitamin D receptor (VDR): qHTS; Potency, µM, for the others: max response, negative = inhibition, most hits filed as inhibitors; 400,000 tested, 0.93% active; Vitamin D3 receptor (Homo sapiens), P11473; VDR-SRC2-3 peptide fluorescence polarization, 2 h; further: potency means the concentration at half of the fitted maximal effect
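Signal is fluorescence polarization, reporting how far test compounds block the interaction of VDR with the SRC2-3 coregulator peptide after a 2 h room-temperature incubation.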
GALK inh – qHTS Assay for Inhibitors of Human Galactokinase (GALK); P51570; Purified GALK, Kinase-Glo residual ATP luminescence; Potency, µM (top dose mostly 57.5 µM), for the others: at the highest dose activity change, negative = inhibition, hits mostly inhibitors; 270,000 tested, 0.007% active; further: potency means the concentration at half of the fitted maximal effect
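GALK at 5 nM final was combined with compound, 35 uM ATP and 100 uM galactose in HEPES pH8.0 with MgCl2 and DTT. The reaction ran one hour at room temperature before luminescent ATP detection.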
USP2a block – qHTS Assay for Inhibitors of Ubiquitin-specific Protease USP2a Using CHOP2 as the Reporter. Ubiquitin carboxyl-terminal hydrolase 2 (Homo sapiens), O75604. AID 463254, 2010. Potency, µM (top dose mostly 38.3 µM), for the others: at the top dose activity change, negative = inhibition, hits mostly inhibitors. USP2 core, Ub-CHOP2 coupled fluorogenic reporter, 485/531. 330,000 tested, 0.01% active;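 further: potency means the concentration at half of the fitted maximal effect; plate controls were DMSO wells for no effect and full inhibition by NEM control for full effect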
Target sequence (O75604 whole entry, looked up): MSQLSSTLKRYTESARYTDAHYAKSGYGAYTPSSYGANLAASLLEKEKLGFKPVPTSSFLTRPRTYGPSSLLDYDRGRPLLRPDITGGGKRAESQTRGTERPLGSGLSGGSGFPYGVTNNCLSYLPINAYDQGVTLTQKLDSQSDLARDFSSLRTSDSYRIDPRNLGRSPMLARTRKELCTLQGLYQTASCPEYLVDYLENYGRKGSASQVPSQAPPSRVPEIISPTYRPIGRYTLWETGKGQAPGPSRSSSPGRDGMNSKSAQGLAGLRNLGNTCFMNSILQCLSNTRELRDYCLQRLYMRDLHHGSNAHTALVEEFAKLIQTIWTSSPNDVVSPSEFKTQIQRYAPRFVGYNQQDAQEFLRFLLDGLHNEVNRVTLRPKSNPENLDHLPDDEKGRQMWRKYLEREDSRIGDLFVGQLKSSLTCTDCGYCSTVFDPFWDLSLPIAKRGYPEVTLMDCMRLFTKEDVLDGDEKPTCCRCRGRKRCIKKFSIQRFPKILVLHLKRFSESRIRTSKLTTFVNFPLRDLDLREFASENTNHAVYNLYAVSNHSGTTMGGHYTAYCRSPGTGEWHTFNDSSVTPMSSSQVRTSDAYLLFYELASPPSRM
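USP2 core (10nM final) preincubated 30min RT with compound in 20mM Tris-HCl pH 8.0, 2mM CaCl2, 2mM beta-mercaptoethanol, 0.05% CHAPS; 25nM Ub-CHOP2 plus 25nM reporter substrate added, fluorescence (Ex485/Em531) read after 60min.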
PLK1 PBD block – qHTS for Inhibitors of PLK1-PDB (polo-like kinase 1 - polo-box domain): Primary Screen. Serine/threonine-protein kinase PLK1 (Homo sapiens), P53350. Plk1 PBD binding of FITC phosphopeptide, fluorescence polarization. Potency, µM, inactives show max response, negative = inhibition, usual class: inhibitors. 360,000 tested, 2.8% active; further: potency means the concentration at half of the fitted maximal effect; series mostly up to about 57 µM; nearly all actives have a fitted effect of over 65% in size
* = called active by the depositor; ? = inconclusive; . = no result shown; ! = a repeat was not active; [ ] = remark or other dose. Most compounds without a hit are left out; they make up all but 3.2% or so of the library. Unless noted, the call rests on the fitted dose curve; in most records, active means well fitted curve in the direction sought with a large enough effect; inconclusive means small, poorly fitted or top-dose-only effect, or another doubt; inactive means no such curve, though single readings can be large; an effect the other way counts as inactive or inconclusive. Unless noted, on the % scale 0 is the no-effect control and ±100 the full control effect.

SMILES	FBPA coupling cs	USP1 inh	VDR inhibitor	GALK inh	USP2a block	PLK1 PBD block
CCOC(=O)N1CCC(Nc2cccc(SC)c2)CC1	-44.4*	-25.0%	-14.3%	3.2%	-5.8%	-6.0%
O=c1oc2c3c4c(cc2c(C(F)(F)F)c1CCN1CCOCC1)CCCN4CCC3	-1.6	6.31µM*	6.8%	-6.9%	6.2%	33.2%
O=S(=O)(Nc1cccc2cccnc12)c1ccccc1Br	.	.	1.3%	.	.	.
Cc1ccc(NC(=O)Cn2c(C)cc(C)c(C#N)c2=O)c(Cl)c1	1.9	-7.8%	-2.3%	-1.6%	-5.0%	-9.7%
O=C(CNC(=O)c1ccccc1)OCC(=O)c1ccccc1	.	.	-7.9%	.	.	.
O=C(NCc1ccco1)c1cc([N+](=O)[O-])ccc1N1CCCCC1	3.9	-21.7%	?	1.8%	0.0%	23.8µM*
COc1ccc(C2=NOC(C(=O)NCc3ccccc3)C2)cc1 (centres undefined)	-4.5	-4.4%	-19.3%	-1.0%	3.3%	26.7µM*
COC(=O)c1ccc2c(c1)NC(=O)CS2	0.1	-16.6%	-28.8%	-2.3%	1.1%	21.2µM*
CCOC(=O)c1c(C)nn(-c2ccc(NC(=O)/C=C/C(=O)O)cc2)c1C	7.7	-22.0%	-9.7%	3.6%	-0.9%	2.9%
CN(CC(=O)Nc1ccc(N2CCOCC2)cc1)C(=O)CSc1ccccc1F	.	-22.5%	-1.6%	.	1.2%	?
O=C(NCc1ccco1)C1CCCN1C(=O)Nc1ccc(Cl)cc1 (centres undefined)	1.8	-8.1%	?	5.7%	3.9%	11.9µM*
Cc1ccc(C)c2[nH]c(=O)c(CN(Cc3ccco3)S(=O)(=O)c3ccc4c(c3)OCCO4)cc12	-0.3	-12.5%	6.2%	-2.5%	5.4%	-0.8%
Cc1ccc(NC(=O)CN2C(=O)c3ccccc3C2=O)c(C)c1	-1.5	-11.1%	-4.4%	.	-0.6%	1.7%
CC(C)c1cc(=O)oc2c3c4c(cc12)CCCN4CCC3	-2.8	?	-3.5%	1.9%	15.3%	?
CCC1=C(Nc2ccccc2)COC1=O	.	-4.1%	.	.	.	-13.0%
CC(Cc1ccccc1)C(=O)N[C@@H](CO)Cc1ccccc1 (some centres undefined)	-1.2	-8.6%	4.7%	.	1.4%	8.5%
Cc1ccc(OCc2cc(C(=O)N3CCCC(C)C3)no2)cn1 (centres undefined)	.	?	.	.	.	-12.5%
Cc1c(NC(=O)CSc2n[nH]c(=O)n2-c2ccccc2)c(=O)n(-c2ccccc2)n1C	1.3	-16.2%	?	-1.1%	4.6%	26.7µM*
CC[C@@]1(c2cccc(C)c2)C(=O)N(C(=O)OC)N1C(=O)OC	-0.8	-29.3%	?	.	1.3%	9.47µM*
O=C(COC(=O)c1c2ccccc2cc2ccccc12)NCC(F)(F)F	-3.0	-18.5%	-11.7%	1.7%	-2.3%	-3.9%
COc1cc2c(cc1OC)C1OC(c3ccsc3)(C2)Oc2cc(C)oc(=O)c21 (centres undefined)	0.5	.	.	.	1.4%[7.66 µM]	.
CCCN1CCCc2cc(CN)ccc21	-52.4*	15.8µM*	28.2µM*	1.0%	5.7%	18.9µM*
O=C(COC(=O)c1sc2ccccc2c1Cl)NC1CCCCC1	-0.1	-19.4%	-2.1%	2.6%	1.9%	2.8%
O=C(CCNC(=O)Cn1cnc2ccccc2c1=O)NCC1COc2ccccc2O1 (centres undefined)	-3.4	-3.6%	-16.4%	.	1.0%	2.99µM*
COc1ccc(CNC(=O)c2nc(S(=O)(=O)Cc3ccccc3)ncc2Cl)cc1	.	-11.9%	?	-8.4%	-0.4%	23.8µM*
SMILES	FBPA coupling cs	USP1 inh	VDR inhibitor	GALK inh	USP2a block	PLK1 PBD block
[O-]/[N+](=C\c1ccco1)c1ccc(Cl)cc1	2.8	-22.5%	35.5µM*	0.6%	0.5%	?
O=c1c2cccc(Cl)c2nc2n1Cc1ccccc1-2	2.4	-13.6%	79.4µM*	1.5%	-1.3%	2.67µM*
Cc1nc2scc(C)n2c(=O)c1S(=O)(=O)Nc1ccc(N2CCOCC2)c(Cl)c1	0.1	-15.8%	-24.1%	-5.8%	0.3%	26.7µM*
CCN(C(=O)c1ccc2c(OC)n(CC)nc2c1)c1ccc(OC)cc1	0.7	?	2.2%	-3.6%	-0.2%	2.5%
Cc1ccccc1NC(=O)COC(=O)c1ccc2c(c1)C(=O)N(CCCN1CCOCC1)C2=O	.	-19.3%	-10.9%	.	.	-2.4%
O=C(Nc1cc(Br)ccc1O)C1CC(c2ccccc2Cl)=NO1 (centres undefined)	0.2	-21.9%	1.4%	0.0%	2.1%	6.2%
CCOC(=O)Cc1csc(NC(=O)CSc2nc(-c3ccccc3)c(C#N)c(=O)[nH]2)n1	14.7	-18.8%	-2.4%	10.5%	-0.3%	-6.8%
Oc1ccc(Br)cc1/C=N/n1c(C2CCCCC2)n[nH]c1=S	-3.2	-14.8%	-28.4%	-1.0%	-16.6%	26.7µM*
CC(=O)Oc1cc2c(C(=O)NCCCN3CCOCC3)c(C)oc2c2ccccc12	-37.7*	-19.0%	-5.1%	2.0%	1.9%	29.9µM*
Cn1ccnc1Sc1nc2c(c(=O)n(C)c(=O)n2C)n1C	2.2	-25.7%	2.8%	0.6%	-0.7%	0.6%
COCC(=O)Nc1cc(C)cn(Cc2c(F)cccc2Cl)c1=O	-0.8	-19.4%	?	-8.6%	-1.3%	3.36µM*
Cc1ccc(NC(=O)Cn2sc3nc(C)cc(C)c3c2=O)c(Cl)c1	0.7	-2.6%	?	0.3%	1.1%	1.5µM*
O=C(CCNC(=O)Cn1cnc2ccccc2c1=O)NCC1CCCO1 (centres undefined)	2.0	-2.2%	-14.8%	9.4%	1.4%	-11.7%
Cc1ccc(NC(=S)NNC(=S)NNc2ccccc2)cc1C	.	-25.6%	.	.	.	?
Cc1cccn2c(=O)c(/C=C(\C#N)C(=O)NC3CCS(=O)(=O)C3)c(Oc3ccc(F)cc3)nc12 (centres undefined)	-2.0	-25.7%	20µM*	-8.0%	-1.1%	-22.6%
Cc1cccc(N2CCN(C(=O)Cn3sc4nc(C)cc(C)c4c3=O)CC2C)c1 (centres undefined)	3.3	2.6%	15.8µM*	0.4%	0.1%	1.68µM*
Cc1ccc(C)c(CN2CCC(n3nccc3NC(=O)C3CCCC3)CC2)c1	-2.9	-14.1%	-7.7%	-3.9%	-1.4%	1.3%
